Test systems include HT29 colon; SNB-75 CNS; SNB-19 CNS; U251 CNS; SK-MEL-5 melanoma; UACC-62 melanoma; LOX IMVI melanoma; SK-MEL-28 melanoma; SK-MEL-2 melanoma; PC-3 prostate.
Assay in all cases: NCI-60 one-dose screen, 48 h (100 = growth as untreated, 0 = no growth, -100 = all killed)
Settings in all cases: 10 µM unless noted

Molecules are shown by their SMILES. About 83,000 compounds went through this panel and 20% of them were active in at least one assay; those are over-represented in the sample as a whole.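 The test compound was applied at a single concentration to cells in 96-well plates for 48 hours, and percent growth was recorded.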 Values without a mark were called inactive. Calls of active or inactive are those of the source. The calls were made as follows: active = growth percent below 10; inactive = the rest.

For `CN(CC(=O)Nc1nc2ccccc2[nH]1)S(=O)(=O)c1ccc(Cl)cc1`, the growth is 64.7% in the test on HT29 colon; 101% in the test with SNB-75 CNS; 92.4% in the test on SNB-19 CNS; 78.9% with U251 CNS; 84.1% with SK-MEL-5 melanoma; 66.9% in the test with UACC-62 melanoma. Moreover, the values for the growth with LOX IMVI melanoma, in the test on SK-MEL-28 melanoma and in the test with SK-MEL-2 melanoma were 64.7%, 121% and 53.7%, respectively.

Turning to `COc1cccc(/C=C2\COc3ccc(O)c(O)c3C2=O)c1OC`, the growth in the test on HT29 colon is 21.6%; with SNB-75 CNS, 21.8%; in the test with SNB-19 CNS it was 31.6%; in the test on U251 CNS, 10.9%; in the test with PC-3 prostate, 19.5%; in the test with UACC-62 melanoma, 8.54% (active). In addition, the results for the growth in the test on LOX IMVI melanoma, in the test on SK-MEL-28 melanoma and with SK-MEL-2 melanoma were -72.6% (active), 47% and 97.3%, respectively.

`CN(C)c1ccc2[nH]c3c(C(N)=O)cc(=O)c(=O)c=3oc2c1`: the growth was 127% in the test on HT29 colon; 52.7% with SNB-75 CNS; 74.4% in the test on SNB-19 CNS; 35.4% with U251 CNS; 59.3% in the test on PC-3 prostate; 62.6% in the test with UACC-62 melanoma. Besides, the growth was 8.85% (active) with LOX IMVI melanoma, 85.8% in the test with SK-MEL-28 melanoma and 85.4% with SK-MEL-2 melanoma.

As to `Cc1c(N(C)CS(=O)(=O)O)c(=O)n(-c2ccccc2)n1C`, the growth was 97.7% in the test with HT29 colon; 111% in the test on SNB-75 CNS; 101% in the test on SNB-19 CNS; 100% in the test on U251 CNS; 94.8% with PC-3 prostate; 96.9% with UACC-62 melanoma. In addition, the results for the growth in the test with LOX IMVI melanoma, in the test on SK-MEL-28 melanoma and in the test on SK-MEL-2 melanoma were 104%, 108% and 106%, respectively.

As for `Cc1cc2c(cc1[N+](=O)[O-])NC(CNC(C)C)CC2` (configuration not stated), the growth is 88.8% in the test with HT29 colon; 67.7% in the test on SNB-75 CNS; 87% with SNB-19 CNS; 99.2% in the test with U251 CNS; 96.8% in the test on SK-MEL-5 melanoma; 98.7% in the test with UACC-62 melanoma. In addition, the growth with LOX IMVI melanoma is 91.3%; with SK-MEL-28 melanoma, 114%; in the test on SK-MEL-2 melanoma, 112%.

As for `c1ccc2cc(C[n+]3ccn(CCCCCCCn4cc[n+](Cc5ccc6ccccc6c5)c4)c3)ccc2c1`, the growth in the test on HT29 colon was 10.4%; in the test with SNB-75 CNS, -2.59% (active); in the test with SNB-19 CNS, 21.6%; in the test on U251 CNS, 21%; with SK-MEL-5 melanoma it was -5.55% (active); in the test on UACC-62 melanoma, 27.3%. Besides, the growth was 40.7% with LOX IMVI melanoma, 44.3% in the test on SK-MEL-28 melanoma and 23.4% with SK-MEL-2 melanoma.

In the case of `O=C(Nc1ccc(C2=NCCCN2)cc1)Nc1ccc(C2=NCCCN2)cc1`, the growth in the test on HT29 colon is 92.4%; in the test with SNB-75 CNS, 94.5%; in the test on SNB-19 CNS, 96.7%; in the test with U251 CNS, 93.7%; in the test on SK-MEL-5 melanoma, 69.7%; in the test with UACC-62 melanoma it was 87.7%. For the same molecule, the growth with LOX IMVI melanoma is 89.9%; with SK-MEL-28 melanoma it was 86.9%; with SK-MEL-2 melanoma, 49%.

As to `CCCCC1Nc2nc(SC)n(C)c(=O)c2CN(Cc2ccccc2)C1=O` (configuration not stated), the growth with HT29 colon is 105%; in the test with SNB-75 CNS it was 86%; in the test with SNB-19 CNS, 93.7%; in the test with U251 CNS it was 92.2%; with SK-MEL-5 melanoma, 96.4%; with UACC-62 melanoma it was 85.9%. For the same molecule, the growth in the test on LOX IMVI melanoma was 88.6%; in the test on SK-MEL-28 melanoma, 122%; in the test with SK-MEL-2 melanoma, 90%.

Regarding `CCCCSc1cc(C)nc(N)n1`, the growth with HT29 colon was 103%; in the test on SNB-75 CNS it was 81%; with SNB-19 CNS, 99.4%; in the test on U251 CNS it was 93.8%; in the test on SK-MEL-5 melanoma, 101%; in the test on UACC-62 melanoma it was 93.9%. Moreover, the growth in the test with LOX IMVI melanoma was 92%; in the test on SK-MEL-28 melanoma it was 113%; in the test on SK-MEL-2 melanoma, 93.4%.

`COc1cc(/C=C/C(=O)Nc2cccnc2Nc2cc(OC)c(OC)c(OC)c2)cc(OC)c1OC`: the growth with HT29 colon is 94.3%; with SNB-75 CNS, 82.1%; in the test on SNB-19 CNS, 96.5%; in the test with U251 CNS, 91.3%; with SK-MEL-5 melanoma, 93.6%; with UACC-62 melanoma it was 84.4%. Moreover, the figures for the growth with LOX IMVI melanoma, in the test with SK-MEL-28 melanoma and in the test with SK-MEL-2 melanoma were 101%, 103% and 96.4%, respectively.

Take `O=C(c1nn(-c2ccc(Cl)cc2)cc1O)n1nc(C(F)(F)F)cc1-c1ccccc1`: the growth was 37.8% with HT29 colon; 55.4% with SNB-75 CNS; 51.2% in the test with SNB-19 CNS; 46.8% in the test with U251 CNS; 59% with SK-MEL-5 melanoma; 44.2% in the test on UACC-62 melanoma. Besides, the growth in the test on LOX IMVI melanoma is 32.8%; in the test on SK-MEL-28 melanoma, 53%; with SK-MEL-2 melanoma, 67.9%.

Take `O=C(Nc1ccc(Oc2ccc(NC(=O)Nc3ccc([N+](=O)[O-])cc3)cc2)cc1)Nc1ccc([N+](=O)[O-])cc1`: the growth is 8.5% (active) in the test on HT29 colon; 42.6% in the test on SNB-75 CNS; 29.7% in the test on SNB-19 CNS; 17.6% in the test with U251 CNS; -76.1% (active) in the test with SK-MEL-5 melanoma; 15.6% in the test on UACC-62 melanoma. In addition, the results for the growth in the test with LOX IMVI melanoma, in the test on SK-MEL-28 melanoma and with SK-MEL-2 melanoma were 12.4%, 24.8% and -27.5% (active), respectively.

Turning to `O=Nc1ccc(O)c(=O)cc1`, the growth in the test with HT29 colon is 4.07% (active); in the test on SNB-75 CNS, 63.3%; in the test on SNB-19 CNS, 102%; in the test with U251 CNS it was 14.6%; in the test on SK-MEL-5 melanoma, 79.8%; in the test with UACC-62 melanoma, 34.9%. Further, the growth with LOX IMVI melanoma is -4.94% (active); in the test on SK-MEL-28 melanoma, 55.9%; in the test with SK-MEL-2 melanoma it was 71.4%.

Values taken from PubChem BioAssay (NCI).
